Laboratory results: PubChem BioAssay
Activity calls are given as the source filed them. Unless noted, the rule behind the calls is not given here.

Columns and labels:
[1] = compound effects on lung adenocarcinoma cell viability – A549, calcein-AM fluorescence, 48 h, basal, profiling panel (AID 1162); conditions: higher = more signal; note: test concentration not given here
[2] = compound effects on differentiated 3T3-L1 adipocyte viability – cell-based, 3T3-L1 adipocytes, calcein-AM fluorescence, 48 h, basal, profiling panel (AID 1163); conditions: 3T3-L1 adipocytes viability, higher = more signal; note: test concentration not given here
[3] = compound effects on hepatocellular carcinoma cell viability – HepG2, calcein-AM fluorescence, 48 h, basal, profiling panel (AID 1164); conditions: higher = more signal; note: test concentration not given here
[4] = compound effects on multiple myeloma cell viability – MM1S, calcein-AM fluorescence, 48 h, basal, profiling panel (AID 1165); conditions: higher = more signal; note: test concentration not given here
[5] = calcein-AM signal in unstimulated myeloma cells – cell-based, calcein-AM fluorescence, 48 h, PK04 Diversity Set, profiling panel (AID 1166); conditions: RPMI8226 myeloma viability, higher = more signal;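 note: cells grown under basal conditions without added stimulus; test concentration not given here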
[6] = JC-1 mitochondrial signal, unstimulated HepG2 cells – cell-based, JC-1 fluorescence, 24 h, 100 nL compound, profiling panel (AID 1167); conditions: HepG2 mitochondrial potential, higher = more signal; note: test concentration not given here
[7] = JC-1 mitochondrial signal, unstimulated adipocytes – cell-based, JC-1 fluorescence, 3T3-L1 adipocytes, 24 h, 100 nL compound, profiling panel (AID 1168); conditions: JC-1 mitochondrial fluorescence, higher = more signal, called active from +8 up or from −8 down; note: test concentration not given here
[8] = JC-1 mitochondrial signal, unstimulated myeloma cells – cell-based, JC-1 fluorescence, RPMI8226, 24 h, 100 nL compound, profiling panel (AID 1169); conditions: JC-1 mitochondrial potential fluorescence, higher = more signal; note: test concentration not given here
[9] = JC-1 mitochondrial signal, unstimulated MM1S myeloma – cell-based, JC-1 fluorescence, 24 h, 100 nL compound, profiling panel (AID 1170); conditions: MM1S mitochondrial potential, higher = more signal; note: test concentration not given here
[10] = resazurin metabolic signal in A549 cells – cell-based, resazurin fluorescence, 24 h, PK04 Diversity Set, profiling panel (AID 1171); conditions: A549 viability, higher = more signal, called active from +8 up or from −8 down; note: test concentration not given here
[11] = resazurin metabolic signal in HepG2 cells – cell-based, resazurin fluorescence, 24 h, PK04 Diversity Set, profiling panel (AID 1172); conditions: HepG2 viability, higher = more signal; note: test concentration not given here
[12] = budding yeast growth changes without added modifier – OD600, strain BY4716, 24 h, basal condition, primary screen (AID 1173); conditions: S. cerevisiae BY4716 growth, OD600, 24 h; higher = more signal, called active from +8 up or from −8 down
[13] = viability profiling in MM1S myeloma cells – cell-based, resazurin fluorescence, basal, 24 h, PK04 Diversity Set, profiling panel (AID 1174); conditions: higher = more signal, called active from +8 up or from −8 down; note: test concentration not given here
[14] = target: Dihydroorotate dehydrogenase (quinone), mitochondrial (Plasmodium falciparum (isolate 3D7)) (UniProt Q08210); experiment: inhibition of P. falciparum DHODH – biochemical, C-terminal His tag, absorbance 600 nm, primary screen (AID 1175); conditions: PfDHODH enzyme, DCIP absorbance 600 nm; higher = more signal, called active from +8 up or from −8 down;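 note: recombinant parasite enzyme with a five histidine tag at its C terminus; test concentration not given here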
Chain of Dihydroorotate dehydrogenase (quinone), mitochondrial (Plasmodium falciparum (isolate 3D7)) (Q08210 whole entry, looked up): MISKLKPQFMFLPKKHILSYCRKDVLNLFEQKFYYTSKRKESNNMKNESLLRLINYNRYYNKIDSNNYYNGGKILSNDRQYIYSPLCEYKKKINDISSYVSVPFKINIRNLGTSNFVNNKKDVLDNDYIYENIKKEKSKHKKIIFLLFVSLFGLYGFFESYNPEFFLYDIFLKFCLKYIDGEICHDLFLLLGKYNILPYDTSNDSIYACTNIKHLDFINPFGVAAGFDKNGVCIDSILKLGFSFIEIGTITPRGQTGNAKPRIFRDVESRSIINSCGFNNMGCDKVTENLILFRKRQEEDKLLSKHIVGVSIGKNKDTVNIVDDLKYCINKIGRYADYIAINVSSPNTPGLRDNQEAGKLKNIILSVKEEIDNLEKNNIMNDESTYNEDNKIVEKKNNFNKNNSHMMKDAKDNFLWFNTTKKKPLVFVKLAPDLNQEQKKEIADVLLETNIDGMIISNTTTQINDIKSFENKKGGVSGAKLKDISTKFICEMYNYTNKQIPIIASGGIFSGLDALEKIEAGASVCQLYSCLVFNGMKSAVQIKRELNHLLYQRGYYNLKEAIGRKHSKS

[15] = inhibition of PAO1 biofilm formation – strain PAO1, LB-PBS medium, absorbance 600 nm, primary screen (AID 1176); note: test concentration not given here; conditions: P. aeruginosa PAO1 growth/biofilm, A600, 12 h; higher = more signal
[16] = growth modulation of vineyard yeast isolate – strain RM11-1a, OD600, basal, 24 h, primary screen (AID 1177);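 note: cultures grown under basal conditions with no added stressor; test concentration not given here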; conditions: S. cerevisiae RM11-1a growth, OD600, 24 h; higher = more signal, called active from +8 up or from −8 down
[17] = growth of efflux-deficient E. coli DRC39 – strain DRC39, OD650, 24 h, E. coli filamentation inducers, primary screen (AID 1178);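 note: growth measured as culture turbidity by optical density at 650 nm; test concentration not given here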; conditions: E. coli DRC39 acrAB, higher = more signal, called active from +8 up or from −8 down
[18] = growth of efflux-deficient E. coli DRC39 – strain DRC39, OD650, 48 h, E. coli filamentation inducers, primary screen (AID 1179);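 note: screen aims at cell division blockers that make cells filament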; conditions: E. coli DRC39 delta-acrAB growth, higher = more signal, called active from +8 up or from −8 down
[19] = viability profiling in RPMI8226 myeloma cells – cell-based, resazurin fluorescence, basal, 24 h, PK04 Diversity Set, profiling panel (AID 1180); conditions: higher = more signal;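 note: RPMI8826 multiple myeloma cell line at 5000 cells per well; test concentration not given here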
[20] = target: E3 ubiquitin-protein ligase XIAP (Homo sapiens) (UniProt P98170); experiment: small molecules binding XIAP protein – biophysical, small-molecule microarray, fluorescence 635 nm, primary screen (AID 1181); conditions: higher = more signal;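 note: score merges 667 nm emission and signal to noise over triplicate slides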
Chain of E3 ubiquitin-protein ligase XIAP (Homo sapiens) (P98170 whole entry, looked up): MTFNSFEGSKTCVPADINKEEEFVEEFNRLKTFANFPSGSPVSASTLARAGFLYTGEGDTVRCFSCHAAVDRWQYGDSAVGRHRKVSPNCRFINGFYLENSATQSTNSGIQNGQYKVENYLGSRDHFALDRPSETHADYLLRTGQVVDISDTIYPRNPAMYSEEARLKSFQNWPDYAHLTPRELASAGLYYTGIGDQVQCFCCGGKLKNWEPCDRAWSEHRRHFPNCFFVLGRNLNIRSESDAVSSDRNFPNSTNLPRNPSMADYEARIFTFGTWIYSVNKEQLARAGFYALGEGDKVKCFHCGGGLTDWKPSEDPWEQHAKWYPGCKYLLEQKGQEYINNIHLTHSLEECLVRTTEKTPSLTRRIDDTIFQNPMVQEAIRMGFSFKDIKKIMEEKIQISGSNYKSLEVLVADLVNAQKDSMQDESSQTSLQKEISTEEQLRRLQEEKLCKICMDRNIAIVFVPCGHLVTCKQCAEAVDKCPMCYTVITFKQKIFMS

| Compound | z-score [1] | z-score [2] | z-score [3] | z-score [4] | z-score [5] | z-score [6] | z-score [7] | z-score [8] | z-score [9] | z-score [10] | z-score [11] | z-score [12] | z-score [13] | composite z-score [14] | z-score [15] | z-score [16] | z-score [17] | z-score [18] | z-score [19] | composite z-score [20] |
| --- | --- | --- | --- | --- | --- | --- | --- | --- | --- | --- | --- | --- | --- | --- | --- | --- | --- | --- | --- | --- |
| CC(C)(C)N1C(=O)[C@H]2[C@@H]3C(=CC[C@H]2C1=O)C(=O)[C@H]1O[C@H]1[C@H]3O | -2.32 | -3.02 | -4.31 | -3.19 | -3.9 | 2.38 | 2.29 (inactive) | -0.787 | -2.59 | -3.43 (inactive) | -4.22 | -4.73 (inactive) | -7.59 (inactive) | -2.71 (inactive) | -0.331 (inactive) | -3.03 (inactive) | -0.662 (inactive) | -0.613 (inactive) | -5.04 | -0.178 |
| CC(CCN1CCCc2nc(C)c(C)cc21)=NOC[C@@H](O)COCc1ccco1 | 0.604 | 0.827 | -0.496 | -1.31 | -0.441 | -1.46 | -0.126 (inactive) | 0.0583 | -0.0723 | 0.287 (inactive) | 0.365 | 0.657 (inactive) | 0.107 (inactive) | -0.697 (inactive) | 1.24 (inactive) | -0.349 (inactive) | 0.557 (inactive) | 0.948 (inactive) | 0.592 | 2.53 |
| COc1ccc(O[C@H]2C=C[C@@H](c3ccccc3)O[C@@H]2CON=C2c3cc(OC)ccc3O[C@H](c3cccc(OC)c3)[C@H]2O)cc1 | 0.344 | -1.17 | 0.189 | -0.0952 | -1.04 | 0.422 | -2.37 (inactive) | -0.326 | -0.0381 | -0.142 (inactive) | -0.568 | 0.311 (inactive) | -0.89 (inactive) | 0.586 (inactive) | 1.53 (inactive) | 0.041 (inactive) | 0.779 (inactive) | -0.824 (inactive) | -0.387 | -0.206 |
| C[C@H]1CC[C@@H](C(=O)O)N[C@@H]1c1ccc(C#Cc2ccccc2)cc1 | -2.1 | 0.196 | -2.28 | -3.57 | -3.49 | -3.46 | -0.272 (inactive) | -0.92 | -1.59 | -0.522 (inactive) | -0.214 | -19.1 (active) | -0.477 (inactive) | -1.36 (inactive) | -0.446 (inactive) | -18.9 (active) | -0.0449 (inactive) | -0.384 (inactive) | 0.0569 | -0.0773 |
| CC(CCN1CCCc2nc(C)c(C)cc21)=NO[C@@H](C)c1cn([C@H](CO)Cc2ccccc2)nn1 | 1.11 | -0.189 | -0.136 | 0.33 | 0.049 | 0.38 | 0.733 (inactive) | -0.0733 | -0.762 | -0.131 (inactive) | -0.333 | 0.472 (inactive) | 0.0688 (inactive) | -1.1 (inactive) | -0.725 (inactive) | 0.792 (inactive) | 0.851 (inactive) | 0.961 (inactive) | -0.789 | 0.115 |
| CCO[C@H](c1cc(OC)cc([N+](=O)[O-])c1OC)[C@H](C)[C@@H](OC)[C@H](C)C=CCC(=O)OC | 0.207 | -0.402 | 0.513 | 0.0601 | 0.824 | -0.524 | -0.476 (inactive) | -0.441 | -0.236 | 0.319 (inactive) | -0.467 | -0.435 (inactive) | 0.149 (inactive) | 0.189 (inactive) | -0.303 (inactive) | -0.147 (inactive) | -0.508 (inactive) | -0.17 (inactive) | 0.0951 | 0.1 |
| C=CC[C@@H]1C=C[C@H](ON=C[C@@H](NS(=O)(=O)c2ccc(C)cc2)[C@H](C)C=CCC(=O)OC)[C@@H](CO)O1 | 0.309 | 0.359 | 0.405 | 0.465 | -0.915 | -0.836 | -0.959 (inactive) | 0.117 | -0.979 | -1.03 (inactive) | -0.71 | 0.071 (inactive) | -0.681 (inactive) | -0.383 (inactive) | 0.0525 (inactive) | -0.0257 (inactive) | -0.251 (inactive) | 0.119 (inactive) | -0.422 | -0.231 |
| CC(C)=NOC(C)CN1CCCCc2nc(C)c(C)cc21 (stereo not given) | 0.0529 | -0.047 | -0.018 | -0.3 | -0.637 | -0.792 | -0.78 (inactive) | -0.633 | 0.354 | -0.585 (inactive) | -0.724 | 0.0416 (inactive) | -0.408 (inactive) | -0.241 (inactive) | 0.547 (inactive) | 0.113 (inactive) | 0.668 (inactive) | -0.562 (inactive) | -0.491 | 0.111 |
| CCOC(=O)CCN1C(=O)[C@H]2[C@H]3[C@H](O)[C@H](O)CC(=NO[C@@H]4O[C@H](CO)[C@@H](O)[C@H](O)[C@H]4O)[C@H]3CC[C@H]2C1=O | 0.484 | -0.961 | -0.898 | -0.359 | -0.0451 | -1.13 | -0.647 (inactive) | -0.225 | -0.171 | -0.292 (inactive) | -0.228 | 0.87 (inactive) | -0.433 (inactive) | 0.29 (inactive) | -0.483 (inactive) | -0.402 (inactive) | -0.739 (inactive) | -0.0907 (inactive) | -0.162 | 0.106 |
